Tests used:
Details in all cases: Compound Concentration (nM):1000
AAK1 = tested on: AAK1
[1] = tested on: ABL1(E255K)-phosphorylated
[2] = tested on: ABL1(F317I)-nonphosphorylated
[3] = tested on: ABL1(F317I)-phosphorylated
[4] = tested on: ABL1(F317L)-nonphosphorylated
[5] = tested on: ABL1(F317L)-phosphorylated
[6] = tested on: ABL1(H396P)-nonphosphorylated
[7] = tested on: ABL1(H396P)-phosphorylated
[8] = tested on: ABL1(M351T)-phosphorylated
[9] = tested on: ABL1(Q252H)-nonphosphorylated
[10] = tested on: ABL1(Q252H)-phosphorylated
[11] = tested on: ABL1(T315I)-nonphosphorylated
[12] = tested on: ABL1(T315I)-phosphorylated
[13] = tested on: ABL1(Y253F)-phosphorylated
ABL1-nonphosphorylated = tested on: ABL1-nonphosphorylated
ABL1-phosphorylated = tested on: ABL1-phosphorylated
ABL2 = tested on: ABL2
ACVR1B = tested on: ACVR1B
ACVR1 = tested on: ACVR1
ACVR2A = tested on: ACVR2A
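Further: KINOMEscan scanMAX binding as percent activity remaining versus control; lower means stronger binding.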

Row | Structure (SMILES) | Percent Control (AAK1) [%] | Percent Control [1] [%] | Percent Control [2] [%] | Percent Control [3] [%] | Percent Control [4] [%] | Percent Control [5] [%] | Percent Control [6] [%] | Percent Control [7] [%] | Percent Control [8] [%] | Percent Control [9] [%] | Percent Control [10] [%] | Percent Control [11] [%] | Percent Control [12] [%] | Percent Control [13] [%] | Percent Control (ABL1-nonphosphorylated) [%] | Percent Control (ABL1-phosphorylated) [%] | Percent Control (ABL2) [%] | Percent Control (ACVR1B) [%] | Percent Control (ACVR1) [%] | Percent Control (ACVR2A) [%]
1 | COC(=O)Nc1nc2ccc(Oc3ccc(NC(=O)Nc4cc(C(F)(F)F)ccc4F)cc3)cc2s1.Cl [GW693917A] | 100 | 28 | 4.5 | 36 | 3.6 | 14 | 0 | 15 | 12 | 0 | 32 | 5.1 | 6.7 | 15 | 3.1 | 13 | 2.6 | 100 | 89 | 100
2 | CCS(=O)(=O)c1ccc(OC)c(Nc2ncc(-c3cccc(F)c3)o2)c1 [GW621970X] | 100 | 6.7 | 98 | 51 | 47 | 5.4 | 1.1 | 9.3 | 6.6 | 4.5 | 4.9 | 100 | 91 | 7.1 | 20 | 9.9 | 33 | 100 | 18 | 100
3 | CN1CCN(C(=O)c2ccc(NC(=O)Nc3ccc(N(C)c4ccnc(Nc5ccc(CS(C)(=O)=O)cc5)n4)cc3)cc2)CC1.Cl [GW830263A] | 19 | 38 | 96 | 69 | 51 | 34 | 1.4 | 32 | 20 | 6.1 | 30 | 0 | 21 | 20 | 9 | 30 | 44 | 77 | 28 | 78
4 | CN(C)CCNC(=O)Nc1ccc(N(C)c2ccnc(Nc3ccc(CS(C)(=O)=O)cc3)n2)cc1.Cl [GW830900A] | 20 | 82 | 93 | 84 | 91 | 84 | 38 | 82 | 73 | 47 | 58 | 78 | 86 | 65 | 59 | 71 | 75 | 100 | 79 | 79
5 | COc1ccccc1-c1cc(/C=C2\C(=O)Nc3ncc(Br)cc32)cc(Br)c1O [GW442130X] | 87 | 83 | 100 | 100 | 100 | 100 | 48 | 85 | 100 | 94 | 86 | 87 | 100 | 88 | 84 | 77 | 100 | 95 | 100 | 100
6 | Cl.O=C(O[C@H]1CN[C@H](C#Cc2cc3ncnc(Nc4ccc5c(cnn5Cc5ccccc5)c4)c3s2)C1)N1CCOCC1 [GSK200398A] | 87 | 88 | 89 | 85 | 100 | 52 | 80 | 90 | 100 | 84 | 80 | 100 | 100 | 78 | 84 | 76 | 100 | 100 | 100 | 100
7 | O=C(Nc1n[nH]c2nc(-c3ccc(O)cc3)c(Br)cc12)C1CC1 [SB-725317] | 79 | 26 | 100 | 80 | 100 | 100 | 1.9 | 28 | 33 | 7 | 37 | 16 | 12 | 48 | 22 | 31 | 100 | 100 | 72 | 75
8 | COc1ccc2[nH]c3c4[nH]c5ccc(OC)cc5c4c4c(c3c2c1)C(=O)NC4=O [GW296115X] | 53 | 64 | 87 | 73 | 84 | 75 | 34 | 65 | 68 | 28 | 36 | 44 | 94 | 53 | 58 | 57 | 82 | 100 | 77 | 58
9 | NS(=O)(=O)c1ccc(N/N=C2\C(=O)Nc3ccc(Cl)cc32)cc1 [GW280670X] | 94 | 100 | 99 | 96 | 100 | 100 | 81 | 100 | 100 | 81 | 100 | 100 | 100 | 100 | 93 | 100 | 100 | 100 | 100 | 100
10 | COc1ccc(COc2ccc(Cc3cnc(N)nc3N)cc2OC)cc1 [GW632580X] | 94 | 75 | 99 | 95 | 100 | 93 | 88 | 86 | 85 | 88 | 92 | 100 | 87 | 84 | 90 | 76 | 91 | 100 | 74 | 95

Reference: PMC7826789 (International Journal of Molecular Sciences, 2021)
